Compounds with a hit are over-represented: about 8% of the library has one in this group of screens.
MARV entry inh = qHTS for Inhibitors of binding or entry into cells for Marburg Virus; Marburg virus pseudotype entry/binding inhibition, cell-based; Potency, µM (top dose mostly 49.2 µM), for the others: at the highest dose activity change, negative = inhibition, usual class: inhibitors; 18,000 compounds, 6.5% hits
Lassa entry = qHTS for Inhibitors of binding or entry into cells for Lassa Virus; 18,000 compounds, 4.1% hits; AID 720533, 2013; Lassa virus pseudotyped entry inhibition, cell-based qHTS; Potency, µM (highest dose often 49.2 µM), for the others: at the highest dose activity change, negative = inhibition, most hits filed as inhibitors
Numbers without * were called inactive; ? = inconclusive; · = no result given; ! = not active in a repeat; [ ] = remark or other dose. Calls follow the shape of the full dose curve; tested in HEK293 cells. % is scaled to controls: 0 for no effect and ±100 for the full control effect; potency is read from the fitted curve at half-maximal effect.

SMILES	MARV entry inh	Lassa entry
COC1C(O)C(C)O[C@H](OC2CC[C@@]3(C=O)C4CC[C@]5(C)C(C6=CC(=O)OC6)CC[C@@]5(O)C4CC[C@@H]3C2)C1O (some centres not stated)	?	0.1µM*
COC(=O)[C@H]1[C@H]2C[C@@H]3c4[nH]c5ccccc5c4CCN3C[C@H]2C[C@@H](OC(=O)c2cc(OC)c(OC)c(OC)c2)[C@@H]1OC	?	3.5µM*
COCCN(CCOC)Cc1cc(=O)oc2cc(C)c(Cl)cc12	14%	9%
C=CCC1=C(C)C(OC(=O)C2C(C=C(C)C)C2(C)C)CC1=O (configuration not stated)	?	28µM*
CC1=NCCc2c1[nH]c1cc(O)ccc21	6%	-7%
CNC(=O)C[C@H]1C(=O)N(c2ccc(OC)cc2)C[C@@H]1CSC	21%	·
CCC1CN2CCc3cc(OC)c(OC)cc3C2CC1CC1NCCc2cc(OC)c(OC)cc21 (configuration not stated)	5µM*	5.6µM*
O=C(Nc1ccccc1)OCC(CN1CCCCC1)OC(=O)Nc1ccccc1 (configuration not stated)	13µM*	-13%
Cc1ccc(CN2C[C@H](Sc3ccccn3)C[C@H]2C(=O)Nc2ccc3sc(C)nc3c2)cc1	?	-13%
Clc1ccccc1-c1nccc(-n2ccnc2)n1	-7%	0%
O=c1[nH]cnc2c1ncn2C1OC(CO)C(O)C1O (configuration not stated)	9%	2%
COC(=O)c1ccc(CN2C(=O)[C@]3(OCCC=C[C@@H]3C)c3ccccc32)cc1	13%[8.59 µM]	-1%[8.59 µM]
Fc1ccc(Nc2nccc(-c3c(-c4ccc(C(F)(F)F)cc4)nn4ncccc34)n2)cc1F	-5%	6%
O[C@@H]1CO[C@H]2C1OC[C@@H]2O (some centres not stated)	6%	2%
CCC1CN(CC(=O)N(C)Cc2nc3ccccc3[nH]2)Cc2cc(OC)ccc2O1 (configuration not stated)	-13%	-2%
CCC(=O)c1ccc2c(c1)N(CCCN1CCN(CCO)CC1)c1ccccc1S2	10µM*	14µM*
CN(C)C(=O)OC1=C(c2ccccc2)Sc2ccccc2-n2cccc21	-18%	?
COC1=C[C@H]2C3=C([C@H]2C1=O)[C@H](NC(C)=O)CCc1cc(OC)c(OC)c(OC)c13	4%[17.8 µM]	-10%[17.8 µM]
O=C1OCCN1C(=O)[C@H]1[C@H](c2ccc(Cl)cc2)C(c2ccccc2)=NN1c1ccc(Br)cc1	?	-20%
COc1ccc2c(c1)O[C@H](c1ccc3c(c1)OCO3)[C@@H](OC(=O)NS(=O)(=O)c1ccc(F)cc1)C2=O	8%	3%
CCCCCCCCCCCCOCCOCCOCCOCCO	-48%	-15%
NCCc1ccc(O)cc1	12%	?
CN1CCN(CCCN2c3ccccc3Sc3ccc(C(F)(F)F)cc32)CC1	16µM*	22µM*
C/C1=C2N=C(/C=C3N=C(/C(C)=C4\[N-][C@@](C)([C@@H]5N=C1[C@](C)(CCC(=O)NCC(C)OP(=O)(O)O[C@H]1[C@@H](O)[C@@H](n6cnc7cc(C)c(C)cc76)O[C@@H]1CO)[C@H]5CC(N)=O)[C@@](C)(CC(N)=O)[C@@H]4CCC(N)=O)[C@@](C)(CC(N)=O)[C@@H]\3CCC(N)=O)C(C)(C)[C@@H]/2CCC(N)=O.CC(=O)O.[Co] (some centres not stated)	2.8µM*	3.2µM*
Cn1ccc2c(-c3ccc(CO)cc3)cc3c(c21)C1CCC3C1 (configuration not stated)	?	-23%
SMILES	MARV entry inh	Lassa entry
CN[C@@H]1C[C@@]2(C)O[C@@H]([C@@H]1OC)n1c3ccccc3c3c4c(c5c6ccccc6n2c5c31)C(=O)NC4	?	1µM*
S=C=Nc1cccc(C2(N3CCCCC3)CCCCC2)c1	?	14µM*
CCOc1ccc2c(-c3ccnc(Nc4cc(OC)cc(C(F)(F)F)c4)n3)cnn2n1	6.3µM*	·
Oc1ccc2c3c1O[C@H]1c4[nH]c5ccccc5c4C[C@@]4(O)C(C2)N(CC2CC2)CCC314 (some centres not stated)	13µM*	?
Nc1nc(Cl)nc2c1ncn2C1OC(CO)C(O)C1F (configuration not stated)	2.8µM*	2.5µM*
CNCCC(Oc1ccc(C(F)(F)F)cc1)c1ccccc1 (configuration not stated)	7.1µM*	18µM*!
CC(=O)CCC(=O)N1CCC(n2c(C3CCCO3)nc3cc(C(F)(F)F)ccc32)CC1 (configuration not stated)	1%	0%
Cc1ccc(S(=O)(=O)N[C@@H](Cc2ccccc2)C(=O)CCl)cc1	?	35µM*
CS(=O)(=O)c1ccc(-c2cccc3c2OC(CNC(=O)c2cc(C4CC4)[nH]n2)C3)cc1 (configuration not stated)	-13%	?
COc1ccc(CNCC(O)COc2ccc3[nH]c(=O)ccc3c2)cc1OC (configuration not stated)	11%	13%
CC(CN1c2ccccc2Sc2ccccc21)N(C)C (configuration not stated)	13µM*	32µM*!
C=C[C@]1(C)Cc2occ(C)c2C[C@H]1C(=C)C(=O)O	1%	8%
CC(C)c1ccc(Cn2ccc3c4c(N)nc(NC5CC5)nc4ccc32)cc1	4µM*	13µM*
Cc1c(C(=O)N(C)C2CCCCC2)sc2nc3ccc(N)cc3n12	22µM*	?
CSC[C@H]1CN(c2ccccc2)C(=O)[C@H]1CC(=O)Nc1ccccc1	27%	17%
Cc1cc(O)c(C=O)c(O)c1C(=O)O	-2%	0%
COc1cc(OC)c2c(c1Cl)O[C@@]1(C2=O)[C@H](C)CC(=O)C[C@@H]1OC	-20%[17.8 µM]	-4%[17.8 µM]
CC1CC[C@@]2(OC1)OC1CC3C4CC[C@H]5CC(O)CC[C@@]5(C)C4CC[C@]3(C)C1C2C (some centres not stated)	-3%	-8%
CN1CCc2cc3c(cc2[C@@H]1O)OCO3	-24%[17.8 µM]	-2%[17.8 µM]
CCN1\C(=C/C=C/C=C/c2sc3ccccc3[n+]2CC)Sc2ccccc21	7.1µM*	11µM*
COC(=O)[C@]1(C)CC[C@@]2(C)CC[C@@]3(C)C4=CC=C5C(=CC(=O)C(O)=C5C)[C@@]4(C)CC[C@@]3(C)C2C1 (some centres not stated)	3.5µM*	5.6µM*
CCOc1ccccc1CN1CCCC(c2nc(C)ncc2-c2ccc(F)cc2)C1 (configuration not stated)	10µM*	-15%
CSc1ccc2c(c1)N(CCC1CCCCN1C)c1ccccc1S2 (configuration not stated)	7.9µM*	22µM*
C=C1CC[C@H](O)CC1=C/C=C1\CCC[C@]2(C)[C@@H]([C@H](C)CC[C@@H](O)C(C)(C)O)CC[C@@H]12	2%	16µM*
CCCCN1CCC(CCC(=O)c2cc(Cl)c(N)cc2OC)CC1	11µM*	28µM*!
NCCc1c[nH]c2ccc(O)cc12	-10%	-11%
Cc1ncc2c(c1CNC(=O)c1cncs1)CCN(C(=O)c1ccc(C(C)(C)C)cc1)C2	?	-4%
O=C(O)c1ccccc1Nc1cccc(OCc2ccc3ccccc3n2)c1	?	16µM*
